Experimental data as given in ChEMBL document CHEMBL3988442, “University of Dundee, Small-Polar-MMV Screening Library” (2021).
Screen size: about 48,000 compounds; about 13,000 (27%) showed an effect of 50% or more. Some of the results follow.

tested on: Wolbachia pipientis; test: Anti-Wolbachia Cell-Based Screen; assay type: functional; set-up: scale not given: in the data most compounds retested in dose-response had high values; conditions: 5 µM

Structure (SMILES)	Percent Effect
CCOC1CCN(C(=O)c2csc(S(N)(=O)=O)c2)CC1	18.04%
O=C(Cc1cccs1)N1CCC2(CC1)COCCN2CC1CC1.O=C(O)C(F)(F)F	-7.1%
CN(C)CCOCC1CN(CC2CCOCC2)Cc2nnn(C)c21.O=C(O)C(F)(F)F.O=C(O)C(F)(F)F (stereo not given)	0.5849%
CCn1cc(NC(=O)C2CCN(CC(=O)N3CCOCC3)CC2)cn1	-4.13%
COc1cccc(NC(=O)NCC(C)(O)CCSC)c1OC (stereo not given)	-0.9088%
Cc1ccc(CNC2(Cc3cc(-c4ccccc4)on3)COC2)o1	-15.57%
CN(C)C(=O)CCS(=O)(=O)Cc1cc(Cl)c2c(c1)OCCO2	3.114%
Cc1ccc(CNCC2CCc3nnc(C(C)C)n3C2)s1 (stereo not given)	-11.01%
O=C(C1CCCC1)N1CCCC([C@@H]2C[C@H](C(F)F)n3ncnc3N2)C1 (stereo not given in full)	108.9%
c1ccc(CCCN2CCCC2Cn2cncn2)cc1 (stereo not given)	145.7%
CN(Cc1cccs1)C(=O)c1ccc(=O)n(C)c1	1.128%
CCn1cc2c(n1)C(COC)CN(Cc1ccccn1)C2 (stereo not given)	-2.413%
Cn1c(-c2ccccc2Cl)nc2cc(C(=O)NCCS(C)(=O)=O)cnc21	0.8241%
CN(Cc1cn2c(n1)CN(C(=O)c1ccc[nH]1)CC2)Cc1ccco1.O=C(O)C(F)(F)F	-0.5876%
Cc1cnc2c(c1NCc1ccncc1)c(=O)n(C)c(=O)n2C	-24.16%
O=C(O)C(F)(F)F.O=C(c1ccsc1)N1CCc2c(COCC3CC3)cncc2C1	-5.644%
CC(=O)c1ccc(NC(=O)C(NC(=O)Nc2ccccc2)C(C)C)cc1 (stereo not given)	128.1%
Cc1nc(C)c(C(=O)N2CCCC2(C)C(=O)NC2CCCC2)s1 (stereo not given)	95.95%
Cl.O=C([C@H]1CCCO1)N1CCC2(CC1)CNCc1ccccc12	-10.28%
Cc1ccc(C(F)(F)F)cc1NC(=O)C1CCCN1 (stereo not given)	84.86%
Cc1ccccc1C(=O)CN1C(=O)c2ccccc2CS1(=O)=O	-19.77%
O=C(O)c1cn(CC2CCCN(c3ccc4ccccc4n3)C2)nn1 (stereo not given)	-23.62%
O=C(CCc1ccco1)NS(=O)(=O)Cc1ccon1	-7.253%
O=C1NCCO[C@H]2CN(C(=O)Cc3csc4ccccc34)CC[C@@H]12	14.47%
Cc1ccc(C(=O)Nc2ccc(N3CCCC3)cn2)cc1F	-12.84%
CCN(CC(=O)N(C)C)C(=O)c1ccc(-c2nc(C)cs2)cc1	133.8%
c1ccc(-n2cc(CN3CCCC3Cn3cccn3)nn2)cc1 (stereo not given)	141.8%

Structure (SMILES)	Percent Effect
COc1c(CNCc2ccccc2Cn2cccn2)c(C)nn1C	10.98%
Cc1nn(C)c(C)c1CC(=O)N1CCCC(n2ccnc2C)C1 (stereo not given)	103.8%
CC(C)Oc1ncccc1CNC(=O)N1CCC1c1ccccc1 (stereo not given)	-10.96%
COCC1(CNc2cc(C(C)C)nc(N)n2)CC1	12.37%
C[C@@H]1CN(CCC(=O)N(C)Cc2ccccc2)CC[C@@]1(O)C1CCC1	22.93%
NS(=O)(=O)NCc1cc(-c2ccc(C(F)(F)F)cc2)n[nH]1	103.6%
Cn1cc(CN2CCCN(C(=O)c3cn4ccccc4n3)CC2)cn1	23.55%
Cc1ncccc1NC(=O)[C@@H]1CCO[C@@H]2CCN(c3ccncn3)C[C@H]21	113.9%
Cc1nc(C2CCCN2CCc2cccs2)no1 (stereo not given)	-9.357%
COc1ccc(N2Cc3n[nH]c(=O)n3C2=O)cc1	-0.5114%
Cc1cc(C(=O)N2CCCC3(CCCN3Cc3cccnc3)C2)[nH]n1 (stereo not given)	0.008691%
Cc1ncsc1C(=O)NC1CCN(CCC(N)=O)CC1	-6.823%
CCc1nc(C2CCCN2C(=O)c2c[nH]c(C)n2)no1 (stereo not given)	-5.998%
O=C1CCCCCN1CCC(=O)N1CCCC(c2ccn[nH]2)C1 (stereo not given)	2.164%
CN(Cc1ccccc1)CC(O)Cn1cnc2ccsc2c1=O (stereo not given)	-0.02665%
CC(C)C(=O)N1CCN(CC(O)c2cc(Cl)ccc2Cl)CC1 (stereo not given)	10.47%
CN(Cc1ccc(F)cc1)C(=O)CN1CCCCC1Cn1cncn1 (stereo not given)	-13.17%
CN1[C@H](CO)C[C@H](CNCc2ccc(Cl)c(F)c2)[C@@H]1c1ccccc1F	-19.47%
N#Cc1ccccc1CN(CC(N)=O)C1CCCC1	-5.252%
CC(C)C(=O)N1CCN(C(=O)CCc2nnc(-c3ccccc3)o2)CC1	-5.371%
CCn1cc(S(=O)(=O)NCC(OC)c2cccc(Cl)c2)cn1 (stereo not given)	-3.186%
c1cnn(CC2CCCN2Cc2nc(C3CC3)no2)c1 (stereo not given)	112.2%
Cc1csc(CN(C)CCCOc2cccc(C#N)c2)n1	1.685%
CCc1cc(-c2nccn2-c2ccccc2CN2CCOCC2)on1	1.321%
CC(C)Nc1nc(O)cc(C(C)n2ncc3ccccc3c2=O)n1 (stereo not given)	144.2%
CCCc1nc(C)c(C(=O)NC2CCN(CC(N)=O)CC2)s1	7.483%
CCOCCNC(=O)[C@@H]1CCCN1c1nccc(Nc2ccccc2)n1	123.1%

Structure (SMILES)	Percent Effect
O=C1CC2(CCN(CC3CC3)CC2)CN1Cc1cc(F)cc(F)c1	122.7%
CN(C)c1cc2c(nn1)CCN(C(=O)Cc1ccc3c(c1)CCO3)C2	-10.79%
CC(NC(=O)c1cccs1)C(=O)NS(=O)(=O)Cc1ccc(C#N)cc1 (stereo not given)	0.007489%
O=C1CN(Cc2ccc(-c3ccccc3C(=O)O)cc2)CCN1	3.495%
CN(C)c1nc(CNC(=O)NC2COc3ccccc32)cs1 (stereo not given)	-3.429%
Cc1nccc(C2CCCN(C(=O)c3cncnc3)C2)n1 (stereo not given)	134.6%
Clc1ccc(OCCN2CCN(CCn3cncn3)CC2)cc1	-7.454%
CCNC(=O)CNS(=O)(=O)c1cc(Br)ccc1F	-3.098%
Cc1nocc1C(=O)N1CCc2c(CN(C)C)nn(C)c2C1	93.65%
Cc1nc(N2CCCC2)nc2c1CN(C(C)C)CC2.O=C(O)C(F)(F)F	-22.93%
COc1cccc(CC(=O)N2CC[C@@H]3[C@H](CC2)N(C)CCS3(=O)=O)c1.O=C(O)C(F)(F)F	107.9%
Cc1occc1C(=O)Nc1cccc(C(=O)OCC2CCCN2)c1.Cl (stereo not given)	-3.308%
O=c1n(CCNCc2ccc3ccccc3c2)nc2ccccn12	96.37%
CC1(C)CCN1C(=O)c1cc(F)cc2[nH]cnc12	96.75%
CCCc1ccc(CN2CCN(C(=O)CC(C)C)[C@@H]3CS(=O)(=O)C[C@@H]32)o1	-2.422%
COCC1CN(Cc2cc(C)on2)Cc2cn(C)nc21 (stereo not given)	6.327%
CCC(=O)N1CCCCC1c1nc(O)c2c(n1)CN(S(C)(=O)=O)CC2 (stereo not given)	103.7%
Cc1nc([C@H]2C[C@@H]3CCN(Cc4cnn(C)c4)C[C@H]3O2)sc1C	3.707%
Cc1nn(-c2ccccc2)c2c1C(c1ccc(C(=O)O)cc1)CC(=O)N2 (stereo not given)	-3.155%
COCCN1C(=O)[C@]2(CC[C@@H]3CN(Cc4ccccc4F)C[C@@H]32)N=C1C.O=C(O)C(F)(F)F	90.53%
COCCn1/c(=N\C(=O)CN(C)S(C)(=O)=O)sc2cc(C)ccc21	-2.711%
O=C(NCCN1CCOCC1)NCC(O)c1cccc(F)c1 (stereo not given)	-0.6049%
CC(C)(C)Nc1nc(-c2cccnc2)c(-c2ccnc(NCCO)n2)s1	93.88%
N#CCCCS(=O)(=O)NC1(c2ccc(F)cc2)CC1	94.21%
COc1ccc(OCC(=O)NC(C)c2ccccc2)c(C(=O)O)c1 (stereo not given)	-7.994%
Cc1ccc(C)c(C(NC2CCCC2)c2cccnc2)c1 (stereo not given)	-43.53%
CN(C)C(=O)Cn1c2c(ccc1=O)CCN(Cc1cnn(C)c1)CC2.O=C(O)C(F)(F)F	120.2%

Structure (SMILES)	Percent Effect
COCC(=O)NCc1cc(=O)n2c(n1)CN(CC1CC1)CCC2.O=C(O)C(F)(F)F	83.83%
COCCCC(=O)NC1(c2cccc(Br)c2)CC1	-6.052%
CC(C)C(=O)Nc1cc(C(=O)NC2CC(C)(C)NC(C)(C)C2)nn1C	-26.3%
O=C(O)C(F)(F)F.O=C(c1cccnc1)N1CCOC2(COCCN(c3cncnc3)C2)C1 (stereo not given)	-2.912%
COC(=O)c1cc2n(n1)CCCN(C(=O)Cc1c[nH]c3ccccc13)C2	-8.312%
Cc1ccccc1C(NC(=O)CCCS(C)(=O)=O)C(C)(C)C (stereo not given)	-11.53%
COCC(=O)N1CCCCC1c1nc(C)c2c(n1)N(C1CC1)C(=O)CC2 (stereo not given)	63.67%
Cc1ccc2c(c1)C(NC(=O)N(C)C)CC21CCN(C(C)C)CC1.O=C(O)C(F)(F)F (stereo not given)	100.3%
COCC(=O)N1CCCC1c1ccnc(Nc2cnccn2)n1 (stereo not given)	-7.486%
Cc1ccc(C)c(OCc2cc(C(=O)N(C)Cc3nonc3C)no2)c1	-9.317%
CCc1cn[nH]c1C1CCCN(C(=O)c2cc(C#N)c(=O)[nH]c2C)C1 (stereo not given)	-3.715%
CCCc1cc(NC(=O)c2cccc(N3CCCNC3=O)c2)n[nH]1	11.29%
CC1(C)OC(=O)N(CCOc2ccc(F)cc2)C1=O	112.1%
Cc1ccc2cc(CNCCCN3CCOCC3)c(=O)[nH]c2c1C	110.9%
CNC(=O)C1CCCN(C(=O)C2CCC2)C1 (stereo not given)	-10.43%
CN1CCCC2(CCN(C(=O)CCn3cncn3)C2)C1=O (stereo not given)	-41.8%
Cc1nc(N2CC[C@@H](NC(=O)c3cnccn3)[C@H](O)C2)c2ccsc2n1	4.294%
CCCN1CCN(C(=O)Cn2nc(C(F)(F)F)c(Br)c2C2CC2)CC1	112.9%
O=C(CC1CCN(c2cccnn2)CC1)NCCO	94.51%
Cc1nnsc1CN1C[C@@H]2CC[C@H](C1)N(Cc1c(C)noc1C)C2=O	10.64%
CC(C)NC(=O)C1c2c(ncn2C(C)C)CCN1Cc1ccccc1.O=C(O)C(F)(F)F (stereo not given)	-4.449%
COCCN1CCN(CC2(O)CCCCC2)CC1	-7.115%
Cc1ccc(N2CCCN(C(=O)CC3C=CCC3)CC2)nn1 (stereo not given)	107%
CCc1nnc2ccc(NCC3(N4CCCCC4)CCOCC3)nn12	-22.71%
